Out of some 1,400 compounds screened, about 140 (10%) were called active.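 Rule for the calls: active = Half-maximal inhibitory dose from the fit at or below ten times the top valid tested dose; inconclusive = Invalid fit, or flat curve showing 30 to 70% inhibition; inactive = the rest.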 A selection follows. Results with a measured potency or affinity are listed apart.
Target: Lysine-specific demethylase 4C (Homo sapiens) (UniProt Q9H3R0)
Assay: inhibition of JMJD2C H3K9me3 demethylation – biochemical, DELFIA europium, cherry-picked samples, dose response (AID 488835);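 note: signal is the H3K9me2 demethylation product detected by a dimethyl-specific antibody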
Settings: GST-JMJD2C(1-420); series mostly up to 6 µM; activity change, negative = inhibition: at the top concentration

Sequence of Lysine-specific demethylase 4C (Homo sapiens) (Q9H3R0 1-420 limits assumed): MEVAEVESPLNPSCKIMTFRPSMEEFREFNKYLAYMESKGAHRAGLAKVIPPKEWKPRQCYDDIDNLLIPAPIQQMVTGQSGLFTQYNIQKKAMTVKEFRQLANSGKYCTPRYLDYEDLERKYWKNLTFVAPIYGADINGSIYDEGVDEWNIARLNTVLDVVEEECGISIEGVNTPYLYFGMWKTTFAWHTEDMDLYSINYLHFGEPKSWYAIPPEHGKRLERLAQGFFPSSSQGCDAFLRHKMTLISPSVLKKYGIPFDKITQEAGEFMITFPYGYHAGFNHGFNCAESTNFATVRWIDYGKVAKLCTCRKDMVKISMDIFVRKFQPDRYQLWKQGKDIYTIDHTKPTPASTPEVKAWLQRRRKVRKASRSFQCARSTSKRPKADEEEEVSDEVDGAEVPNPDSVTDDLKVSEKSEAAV

Activity change, negative = inhibition, inactive:
COc1ccc(CN2CCNC(=O)C2CC(=O)NCc2csc(C(C)C)n2)c(OC)c1 (stereo unspecified) -5.09%
Cc1ccc(C2=[N+]([O-])C(C)(C)CC2)cc1 6.51%
O=C(/C=C/c1cccs1)NC1CCS(=O)(=O)C1 (stereo unspecified) -6.7%
CCOC(=O)c1c(NC(=O)C2CCCO2)sc2c1CCC2 (stereo unspecified) 0.617% [at 1.6 µM]
CC(C)(C)NC(=O)C1CCN(C(=O)c2ccc(Br)cc2)CC1 3.64%
CC1=C(C#N)C(Nc2ccc(C)cn2)(C(F)(F)F)C(=O)N1 (stereo unspecified) 2.37%
Cc1csc(SCC(=O)Nc2ccccc2C)n1 2.73%
Cc1ccccc1C(=O)Nc1ccccc1C(=O)NC1CC1 5.56%
N/C(=N\NC(=O)c1ccc(Cl)cc1)c1cnccn1 -1.36%
CCCc1c(NC(=O)Nc2ccc(F)cc2)cnn1-c1ccccc1 7.81%
CC1CCN(c2ccc3c(c2)S(=O)(=O)c2cccc(C(=O)NC4CC4)c2C3=O)CC1 7.81%
CCOC(=O)CCC(=O)NCc1ccc2c(c1)cc(C)n2C 7.23%
CCN(c1ccc(NC(=O)CCNC(=O)c2ccco2)cc1)C(C)C 7.29%
Cc1c(C2Nc3ccccc3NC3=C2C(=O)CC(C)(C)C3)cnn1C (stereo unspecified) -10.9%
CCOc1cccc(SCc2noc(C(=O)NC(C)C)c2C(=O)O)c1 2.92%
Cc1sc2ncnc(NCCCO)c2c1C 5.97%
Cc1sc2c(c1C)C(=O)/C(=C\Nc1ccccn1)S(=O)(=O)N2C 8.06%
CCN(C[C@H]1N[C@@](Cc2ccccc2)(C(=O)OC)[C@H]2C(=O)N(Cc3ccccc3)C(=O)[C@@H]12)S(=O)(=O)c1ccccc1 1.11%
CCN(C[C@H]1N[C@@](CC)(C(=O)OC)[C@H]2C(=O)N(C)C(=O)[C@@H]12)S(=O)(=O)c1ccc(C(F)(F)F)cc1 5.54%
Cc1ccc(-n2c3nc(=O)[nH]c(=O)c-3cc3c(C)nn(-c4ccccc4)c32)c(C)c1 2.71%
O=C1CC2C(=O)NCCN2C(=NC(=O)c2ccccc2)N1 (stereo unspecified) 2.42% [at 1.6 µM]
CCSc1nnc(-c2cccc(S(=O)(=O)N(CC)CC)c2)n1Cc1ccccc1 4.36%
Cc1ccc(-c2csc3nc(C)n(-n4c(C)ccc4C)c(=O)c23)o1 -2.47%
CN(C)CCOc1ccc(-c2c(-c3ccccc3)sc3ccccc23)cc1 1.19% [at 1.6 µM]
Fc1ccc(-c2csc(Nc3ccccn3)n2)cc1 -16.8%
COc1ccc(OC)c(Nc2nc(-c3cccs3)cs2)c1 -4.95%
NC(=O)C1CCN(c2nc(-c3ccc4c(c3)OCCO4)cs2)CC1 -1.63%
COc1ccc(-c2n[nH]c(=S)n2C2CCCCC2)cc1 5.73%
Cc1nc(-c2ccc(C(=O)N3CCCC3)cc2)cs1 -1.97%
OCC1=C[C@@H](O)[C@@H]2C=CO[C@@H](O[C@@H]3O[C@H](CO)[C@@H](O)[C@H](O)[C@H]3O)[C@H]12 -3.31%
COc1ccc2[nH]c(=O)c(CN(CCCN(C)C)C(=O)Nc3ccc(F)cc3)cc2c1 9.27%
N#Cc1ccc(OCC(=O)Nc2ccccc2NS(=O)(=O)c2cccs2)cc1 1.65%
CC(=O)C[C@@H](O)CC(=O)[C@H]1OC(=O)[C@H](C)C/C=C\Cc2ccccc21 7.11%
Cc1cccc(C)c1NC1=NC(=S)N(c2ccc(C(=O)O)cc2)C12CCCCC2 1.15%
O=C(COc1ccc(Cl)cc1)NCCCn1ccnc1 3.44%
O=C(OCCCOC(=O)c1ccc(Br)o1)c1ccc(Br)o1 6.94%
CN(C)S(=O)(=O)c1ccc(N2CCCC2)c(C(=O)Nc2nc3ccc(F)cc3s2)c1 0.98%
COc1ccc2cc(Br)ccc2c1CC(=O)NCCCN1CCOCC1 7.11%
CSCCC(NS(=O)(=O)c1ccc2ccccc2c1)C(=O)O (stereo unspecified) 2.69%
Cn1c(=O)[nH]c(=O)c2[nH]c(NCCCN3CCOCC3)nc21 -6.83%
CCOC(=O)N1CCN(c2ccc(F)cc2[N+](=O)[O-])CC1 2.68%
NC(=O)CC(NC(=S)NCc1ccccc1)C(=O)O (stereo unspecified) 2.62%
O=C(c1ccc2c(c1)OCO2)N1CCCN(C(=O)c2ccc3c(c2)OCO3)CC1 -1.3%
COc1ccc(CC(=O)Nc2ccc(/C(C)=N/NC(=O)c3cccc([N+](=O)[O-])c3)cc2)cc1 -4.82%
O=C(NCC(=O)N1CCCCC1)c1sc2ccccc2c1Cl 0.7%
c1cc2c(cc1C1CCCCC1)c1c3n2CCCNC3CCC1 (stereo unspecified) -0.182%
COC(=O)c1cc(S(=O)(=O)NCCCN2CCCC2=O)cn1C 2.12%
O=[N+]([O-])c1ccc(N2CCN(S(=O)(=O)c3ccc(Cl)cc3)CC2)cc1NCc1cccnc1 -4.65%
C=CCNC(=O)c1ccc(S(=O)(=O)CC)c(Cl)c1Cl 2.45%
COC(=O)C1CCN(C(=O)COC(=O)COc2ccc(C#N)cc2)CC1 2.04%
COc1cccc(NC(=S)/C(=C(\[O-])c2ccc(C)c([N+](=O)[O-])c2)[n+]2ccccc2)c1 -5.3%
Cn1nnnc1SCC(=O)NCC(=O)c1ccccc1 6.65%
O=C(CSc1nnc(CNC(=O)c2cccs2)o1)c1ccccc1 3.92%
NCc1nc(-c2ccc(Cl)cc2)no1 7.79%
CCS(=O)(=O)Nc1ccc(C2=NN(C(=O)c3ccco3)C(c3ccc(C)cc3)C2)cc1 (stereo unspecified) -8.78%
CC(CN1CCCC1)OC(=O)COc1ccccc1 (stereo unspecified) 0.741%
COc1ccc(C(=O)NC2CC3CCCC(C2)N3Cc2ccccc2)cc1 (stereo unspecified) 5.72%
O=C(NC1CCN(S(=O)(=O)c2ccc(F)cc2)CC1)c1ccc(F)cc1 0.599%
CCN(CC)S(=O)(=O)c1ccc(N2CCOCC2)c(NC(=O)c2ccc3c(c2)OCCO3)c1 4.55%
Oc1ccccc1N1CCN(C(=S)NCc2ccccc2)CC1 3.28%
O=C(O)CCNc1ccc2c(c1)OCCO2 2.97%
COc1ccc(S(=O)(=O)Nc2cccc3c2O[C@H](CN(C)Cc2ccc(C(=O)O)cc2)[C@@H](C)CN([C@H](C)CO)C3=O)cc1 5.64%
CC(C)(C)C1CCc2[nH]c3ccccc3c(=O)c2C1 (stereo unspecified) -8.54%
Cc1cc(=O)[nH]c(SCC(=O)Nc2ncc(S(=O)(=O)c3ccc([N+](=O)[O-])cc3)s2)n1 9.14%
CCn1c(=O)c(C(=O)NCCc2ccc(Cl)cc2)c(O)c2ccccc21 -3.1%
CC1CCCCC12NC(=O)N(CC(=O)NCCc1ccccn1)C2=O (stereo unspecified) 2.94%
COc1ccc(NC(=O)Nc2c[nH]c(=O)[nH]c2=O)cc1OC -17.8%
COc1ccc(C(=O)OCCc2sc[n+](CC(=O)c3ccccc3)c2C)cc1 3.83%
CCOC(=O)N1CCC(c2nc3ccccc3[nH]2)CC1 4.41%
O=C(O)c1ccc(/C=N/Nc2cccc(C(F)(F)F)c2)cc1 1.51%
O=C(c1cccc(C(F)(F)F)c1)N1CCCC1 2.21%
Cn1c2ccccc2c(=O)c2ccc(NCCc3cccs3)cc21 -2.85%
COc1cccc(C(C[N+](=O)[O-])c2c(C)[nH]n(-c3ccccc3)c2=O)c1 (stereo unspecified) -3.47%
CCCc1nn(C)c(C(=O)Nc2ccc(C)c(C)c2)c1Cl -4.42%
O=C(Nc1nc2ccccc2n1CCN1CCCC1)C1CCCCC1 1.08%
O=C(N/N=C/c1cc([N+](=O)[O-])cc([N+](=O)[O-])c1O)/C(=C\c1cccs1)NC(=O)c1ccccc1 10.2%
Cc1ccc(/C=N\NC(=O)c2cc([N+](=O)[O-])cc([N+](=O)[O-])c2)o1 5.01%
CC(C)c1ccc(NC2CCCN(C(=O)CCN3CCCCC3=O)C2)cc1 (stereo unspecified) 16.1%
c1ccc(-c2csc(-n3cccn3)n2)cc1 -6.44%
CCOC(=O)c1sc(=S)n(-c2ccc(Cl)cc2)c1SC -5.62%
O=C(Oc1ccc(N2C(=O)CCC2=O)cc1)c1ccccc1 -2.3%
O=C(Nc1nnc(-c2cc(Cl)ccc2Cl)o1)c1ccco1 1.16%
COc1ccc(OC)c(C2=NOC(C(=O)NCCN3CCOCC3)C2)c1 (stereo unspecified) 0.98%
CCOC(=O)[C@H]1[C@H]2COc3ccc(OC)cc3[C@@H]2N2C(=O)c3cc(C)ccc3NC(=O)[C@@]12C 3.57%
Cc1cc2ccccn2c1C(=O)c1ccncc1 2.06%
O=C1CC(CSc2ccc(Cl)cc2)=NN1 -3.58%
CCN(Cc1cc2cc(OC)ccc2[nH]c1=O)C(=O)c1ccncc1 2.46%
Cc1ccccc1NC(=S)c1nc2ccccc2[nH]1 4.49%
Cc1cccc(C2=N/C(=C\c3cccnc3)C(=O)O2)c1 0.125%
Cc1cccc(N2C(=O)C3C4C=CC(C4)C3C2=O)c1 (stereo unspecified) 9.08%
Cc1cccc(NC(=O)/C(=C\c2ccc([N+](=O)[O-])o2)NC(=O)c2ccc(Cl)cc2)c1 -5.59%
O=[N+]([O-])c1ccc(/C=[N+](\[O-])[C@@H]2CCCC[C@@H]2/[N+]([O-])=C/c2ccc([N+](=O)[O-])o2)o1 2.35%
COc1cccc(C2c3[nH]c4ccccc4c3CCN2CCCn2cccn2)c1 (stereo unspecified) -2.21%
N#CCCCCN1c2cccc3cccc(c23)S1(=O)=O 2.59%
O=C(Cn1cnc2c(OCc3ccccc3)ncnc21)NCCN1CCOCC1 -2.74%
CN1CCN(c2ccc([N+](=O)[O-])cc2C(=O)N2CCOCC2)CC1 2.83%
Cc1c(C(=O)N2CCC3(CC2)CC(=O)c2ccccc2O3)cccc1[N+](=O)[O-] -4.59%
COc1ccc(OC)c(N(CC(=O)NCc2ccncc2)S(C)(=O)=O)c1 -3.48%
COc1ccc(-c2cc(C(F)(F)F)n3nc(C(=O)NCCCN4CCOCC4)cc3n2)cc1 1.92%
Cc1[nH]c2ccccc2c1-c1ccc(Cl)nn1 7.91%
COC(=O)c1ccc(CSc2nnc(N)s2)o1 3.51%
COC(=O)c1sc(S(=O)(=O)NCc2ccccc2)c(C(=O)OC)c1C 0.554%
COc1ccc(NC(=O)N(C)C[C@H]2Oc3c(NC(=O)Nc4ccccc4)cccc3C(=O)N([C@H](C)CO)C[C@@H]2C)cc1 -1.85%
COC(=O)C(Cc1ccccc1)NC(=O)COc1ccc(C(C)(C)C)cc1 (stereo unspecified) -0.353%
COc1cc2cnncc2cc1OC 6.48%
C/C(CC(=O)Nc1cccc(Cl)c1Cl)=N\NC(=O)c1ccccc1N -1.55%

Source: PubChem BioAssay AID488835 (Broad Institute, 2010)
